According to PubChem BioAssay (NCATS):
Results filed as inconclusive are left out. Entries that show only a call come without a potency. Active and inactive are the calls of the source. The call rests on the fitted dose curve; in most records, active means well fitted cell-killing curve with a large enough effect; inconclusive means small, poorly fitted or top-dose-only effect; inactive means no such curve, though single readings can be large or run the other way.
Potency means the concentration at half of the fitted maximal effect.

Assay: qHTS of pediatric cancer cell lines to identify multiple opportunities for drug repurposing: Primary screen for SJ-GBM2 cells (AID 1347091)
Settings: SJ-GBM2 viability, CellTiter-Glo luminescence, 48 h; series mostly up to 46 µM
Text: Drug repurposing or repositioning has been offered as a strategy for drug development in oncology programs. This approach has special potential for childhood cancers and other rare or orphan diseases, where the expected return on new drug development has been a disincentive to pharmaceuticals.
In this project we exploit the poly-pharmacology of drugs to discover new indications via phenotypic screening of a panel of 19 well-characterized cell lines derived from solid tumors seen in children and adolescents. The goal is to identify approved drugs with previously unrecognized anticancer properties that has the potential to reveal new mechanisms and biological processes involved in carcinogenesis or drug resistance. We employed a titration-based paradigm (quantitative high-throughput screening or qHTS), where all compounds were tested at multiple concentrations for their effect on cell viability. Concentration-response curves (CRCs) were derived directly from the primary screen, and both potency and efficacy values were used to identify compounds with robust bioactivity profiles. We screened the NIH Chemical Genomics Center (NCGC) Pharmaceutical Collection (NPC) and Mechanism Interrogation Plate (MIPE) small molecule collections of approved and investigational compounds against these cell lines; and measured metabolically active cells after 48 hours of compound treatment as a proxy for cell viability.
Assay Submitter: Nathalia J. Martinez, National Center for Advancing Translational Sciences, National Institutes of Health, Rockville, MD, USA; email: natalia.martinez@nih.gov
[1] Shen, M et al. Quantitative high-throughput phenotypic screening of pediatric cancer cell lines identifies multiple opportunities for drug repurposing. Oncotarget 2017 Dec 19;9(4):4758-4772. PMID 29435139.
The cells were obtained from University of North Carolina (UNC), Pediatric Preclinical Testing Program (PPT), and Coriell Institute (CI).
qHTS cell viability assay:
Cells were assayed in growth media at a density of 500-1,000 cells/well. Five microliters of cells were dispensed into 1,536-well, white, solid-bottom, TC-treated plates (Greiner Bio One) using a multidrop dispenser and incubated at 37 degrees C, 5% CO2, under a humidified atmosphere for 5 hours. Twenty-three nanoliters of compounds and controls (neutral control DMSO or positive control bortezomib at final concentration of 2.3 µM) were subsequently transferred by Kalypsys pintool. For primary screens, the MIPE collection was tested at 11-point dilutions (final concentrations range from 0.78 nM to 46 µM) and the NPC collection at 8-point dilutions (final concentrations range from 0.59 nM to 46 µM). Compounds tested in follow-up screens were assayed at 11-point dilutions. Cells were incubated for 48 hours, followed by addition of 3 uL of CellTiter-Glo (Promega). After a 15 min incubation at room temperature, samples were analyzed for luminescence intensity using a ViewLux High-throughput CCD imager equipped with clear filters.
For `Oc1cn2c(n1)Nc1ccc(Cl)c(Cl)c1C2`, the Potency was “inactive”. For `CC/C=C(\C(=O)N[C@@H]1C(=O)N2C(C(=O)OCOC(=O)C(C)(C)C)=C(COC(N)=O)CS[C@H]12)c1csc(N)n1`, the Potency was “inactive”. In the case of `NS(=O)(=O)c1cc2c(cc1Cl)NC(CSCc1ccccc1)=NS2(=O)=O`, the Potency is reported as “inactive”. With `NCCNCCNCCN` the Potency was “inactive”. With `Cc1c(Cl)cccc1Nc1ccccc1C(=O)O` the Potency was “inactive”. With `CN1CCOC(c2ccccc2)c2ccccc2C1` (stereo not given) the Potency was “inactive”. For `CC(CN1c2ccccc2Sc2ccccc21)N(C)C` (stereo not given), the Potency was “inactive”. For `CCCc1c(OCCCCc2nn[nH]n2)ccc(C(C)=O)c1O`, the Potency was “inactive”. With `CNC(=O)Oc1ccc2c(c1)[C@]1(C)CCN(C)[C@@H]1N2C` the Potency was “inactive”. With `COc1ccc2cc1Oc1cc3c(cc1OC)CC[N+](C)(C)[C@H]3Cc1ccc(cc1)Oc1c(OC)c(OC)cc3c1[C@@H](C2)[N+](C)(C)CC3` the Potency was “inactive”. With `CC(C)(O)c1ccccc1CC[C@@H](SCC1(CC(=O)O)CC1)c1cccc(/C=C/c2ccc3ccc(Cl)cc3n2)c1` the Potency was “inactive”. With `COc1cc2[nH]c(=O)[nH]c(=O)c2cc1OC` the Potency was “inactive”. With `CNCC(O)c1ccc(O)c(O)c1` (stereo not given) the Potency was “inactive”. For `CC[C@H]1CN2CCc3cc(OC)c(OC)cc3[C@@H]2C[C@@H]1C[C@H]1NCCc2cc(OC)c(OC)cc21`, the Potency was 0.237 µM (active). In the case of `CCCCCCCCCCCCCCCCCCOCC(O)CO` (stereo not given), the Potency is reported as “inactive”. For `COC(=O)C1=C(C)NC(C)=C(C(=O)OC)C1c1ccccc1[N+](=O)[O-]`, the Potency was “inactive”. For `NC(N)=NCCC[C@H](N)C(=O)O`, the activity change, negative = cytotoxic was 11.2% [at 4.84 µM] (inactive). With `Cc1c(O)cccc1C(=O)N[C@@H](CSc1ccccc1)[C@H](O)CN1C[C@H]2CCCC[C@H]2C[C@H]1C(=O)NC(C)(C)C` the Potency was 21.1 µM (active). In the case of `Nc1ccc(S(=O)(=O)Nc2ccc(Cl)nn2)cc1`, the Potency is reported as “inactive”. For `Cc1cccc(Nc2cc(Cl)nc(SCC(=O)O)n2)c1C`, the Potency was “inactive”. For `CCCCN(CCCC)CCCOC(=O)c1ccc(N)cc1`, the Potency was “inactive”. For `O=c1[nH]c(=O)c2[nH]c(=O)[nH]c2[nH]1`, the activity change, negative = cytotoxic was 1.34% [at 9.22 µM] (inactive). With `Nc1cc(=O)[nH]c(N)n1` the Potency was “inactive”. In the case of `CCCCOC(=O)c1ccc(O)cc1`, the Potency is reported as “inactive”. In the case of `O=c1cc(CO)occ1O`, the Potency is reported as “inactive”. With `CCCOC(=O)c1ccccc1` the Potency was “inactive”. In the case of `C[C@H]1O[C@@H](n2cc(F)c(=O)[nH]c2=O)[C@H](O)[C@@H]1O`, the Potency is reported as “inactive”. With `C[C@]12CC[C@@H]3c4ccc(O)cc4CC[C@H]3[C@@H]1CCC2=O` the Potency was “inactive”. In the case of `CO/N=C(\C(=O)N[C@@H]1C(=O)N2C(C(=O)O)=C(CSc3nc(=O)c(O)nn3C)CS[C@H]12)c1csc(N)n1`, the Potency is reported as “inactive”. With `O=C1NS(=O)(=O)c2ccccc21` the Potency was “inactive”. For `CCCCCCCCCCCCCCCC(=O)NCCO`, the Potency was “inactive”. With `CC(C)c1c(C(=O)Nc2ccccc2)c(-c2ccccc2)c(-c2ccc(F)cc2)n1CC[C@@H](O)C[C@@H](O)CC(=O)O` the Potency was 11.9 µM (active). With `O=C(O)CC(O)C(=O)O` (stereo not given) the Potency was “inactive”. With `C[C@H](NC(CCc1ccccc1)C(=O)O)C(=O)N1CCC[C@H]1C(=O)O` (stereo not given in full) the Potency was “inactive”. For `O=C(O)[C@@H]1CSCN1`, the Potency was “inactive”. With `NCC(=O)CCC(=O)O` the Potency was “inactive”. With `[Cl][In]([Cl])[Cl]` the Potency was “inactive”. For `O=C1N=C(O)CN1/N=C/c1ccc(-c2ccc([N+](=O)[O-])cc2)o1`, the Potency was “inactive”. With `CCC(=O)c1ccc(O)cc1` the Potency was “inactive”. For `CN(C)CCCO[C@@H]1[C@H]2OC(C)(C)O[C@H]2O[C@@H]1C(O)CO` (stereo not given in full), the Potency was “inactive”.
